Screens (PubChem)
A selection: hits, their analogues and other compounds. The true share with any hit is near 6.6%.
Mdm2 MdmX PPI – disrupts the human Mdm2-MdmX interaction; O15151+Q00987; SaOS-2 split-luciferase Mdm2/MdmX complementation, luminescence; inhibition, % at 8 µM; actives 3% (n = 330,000);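 active = inhibition of at least 50% at 8 µM in the primary screen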
Target sequence (O15151 whole entry, looked up): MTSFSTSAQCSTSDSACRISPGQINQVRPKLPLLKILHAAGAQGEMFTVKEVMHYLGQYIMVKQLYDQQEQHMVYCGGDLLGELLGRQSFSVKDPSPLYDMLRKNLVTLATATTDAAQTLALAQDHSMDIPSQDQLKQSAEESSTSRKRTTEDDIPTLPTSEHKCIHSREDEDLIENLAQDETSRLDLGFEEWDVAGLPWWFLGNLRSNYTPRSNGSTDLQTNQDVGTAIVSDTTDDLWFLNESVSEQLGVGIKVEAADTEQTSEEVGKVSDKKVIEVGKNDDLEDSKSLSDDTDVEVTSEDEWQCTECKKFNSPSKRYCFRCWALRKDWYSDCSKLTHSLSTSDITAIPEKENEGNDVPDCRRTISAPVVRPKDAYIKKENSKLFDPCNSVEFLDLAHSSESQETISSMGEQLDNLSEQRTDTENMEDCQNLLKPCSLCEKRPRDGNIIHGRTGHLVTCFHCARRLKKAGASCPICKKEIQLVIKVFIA
Target sequence (Q00987 whole entry, looked up): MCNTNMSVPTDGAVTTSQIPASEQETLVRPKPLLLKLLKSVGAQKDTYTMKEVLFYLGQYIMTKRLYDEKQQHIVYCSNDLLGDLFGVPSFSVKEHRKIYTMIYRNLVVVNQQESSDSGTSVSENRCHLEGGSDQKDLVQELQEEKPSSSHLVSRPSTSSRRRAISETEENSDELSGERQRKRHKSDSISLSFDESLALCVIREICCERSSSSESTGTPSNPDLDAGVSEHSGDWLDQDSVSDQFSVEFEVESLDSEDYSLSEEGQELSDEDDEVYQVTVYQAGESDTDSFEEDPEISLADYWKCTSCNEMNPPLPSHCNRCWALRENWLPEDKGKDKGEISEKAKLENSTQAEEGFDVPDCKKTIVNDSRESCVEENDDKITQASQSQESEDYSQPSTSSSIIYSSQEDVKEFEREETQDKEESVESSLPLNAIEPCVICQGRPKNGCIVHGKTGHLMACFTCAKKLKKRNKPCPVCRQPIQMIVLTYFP
CSC inhib – blocks cancer stem cells. cancer stem cell-like cells viability, luminescence. inhibition, % at 7.5 µM. actives 1.1% (n = 300,000). AID 2717; in the data active = inhibition above about 75%; tested in HMLE shEcad cells
MPTP block – inhibitors of mitochondrial permeability transition pore | isolated mouse mitochondria, Ca2+ swelling absorbance, 30 min | inhibition, % at 10 µM | actives 1.4% (n = 360,000) | AID 602449;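 active = inhibition of 50% or more, scaled per plate between neutral and stimulator controls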;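 note: 0% = DMSO wells given calcium and 100% = 1 mM EGTA wells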
Gli-Sufu antag – blocks Gli-Sufu signaling in a luciferase reporter; Sufu-KO-LIGHT fibroblasts, Gli luciferase reporter luminescence; inhibition, % at 5 µM; actives 0.74% (n = 340,000); AID 588413;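 active = inhibition above about 55%, limit read from the data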;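 note: 0% = DMSO-treated cells and 100% = wells with medium but no cells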
Beta cell apopt – beta cell apoptosis inhibition; AID 435005; actives 0.8% (n = 300,000); INS-1E cytokine-induced death, ATP luminescence, 48 h; percent of positive-control rescue, neutral wells zero; protection from apoptosis, % (no concentration beside the values);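 active = Every replicate reaches about 75%, or at least half do and their mean reaches it too, limit read from the data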;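 note: 0% = cytokine-treated negative control wells and 100% = positive control rescue; higher means more ATP so stronger rescue from cytokine killing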
GRIN3A LBD mod – modulators (binders) of human NR3A ligand-binding domain | actives 2.5% (n = 340,000) | NR3A LBD differential scanning fluorimetry, Tm shift; 0% = protein alone, 100% = glycine-bound protein | Tm shift relative to glycine control, % at 25 µM;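 active = melting temperature shift of at least 10% of the positive control shift, at one fixed dose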
* hit, by the source's call; . = no result given.

SMILES	Mdm2 MdmX PPI	CSC inhib	MPTP block	Gli-Sufu antag	Beta cell apopt	GRIN3A LBD mod
CCN(CC)Cc1c(C(=O)N/N=C/c2ccc(OCc3ccccc3C)cc2)nnn1-c1nonc1N	-29.0	10.8	1.7	-6.6	20.8	32.7*
Cc1ccc2nc(Cl)c3cc(C(=O)N(CCN(C)C)Cc4ccco4)sc3c2c1	39.6	93.3*	-3.3	29.7	-1.3	-7.9
COc1cc(NC(=O)CSc2nc3ccccc3c(=O)n2C)ccc1NC(=O)c1ccco1	15.6	-8.8	1.2	-0.3	.	12.5*
CCC(=O)Nc1cc(-c2nn(C)c(=O)c3ccccc23)ccc1N1CCOCC1	15.1	-8.6	0.4	8.8	-10.9	-4.2
O=C(Nc1cccc(Cl)c1)OCCOc1ccccc1	.	8.9	3.4	-27.1	2.1	15.1*
Cc1ccc(NC(=O)CC2S/C(=N/N=C/c3c[nH]c4ccccc34)NC2=O)cc1 (stereo unspecified)	23.4	2.7	-31.3	-10.0	-7.0	11.4*
COc1cc2c(cc1OC)C1=NC(=O)CN1C(SCc1ccccc1C)=N2	28.8	-8.8	16.2	26.1	.	25.9*
COc1cccc(C(O)c2nc(-c3cccc(CO)c3)cs2)c1 (stereo unspecified)	.	.	-0.7	.	.	.
O=C(CSC1=NNC(c2ccccn2)S1)Nc1ccc(C(F)(F)F)cc1 (stereo unspecified)	-4.6	93.4*	5.3	31.5	8.6	-5.6
CCCNC(=O)c1onc(CSc2ccc(Cl)cc2)c1C(=O)NCCC(C)C	10.8	93.1*	1.7	29.0	3.7	-17.8
O=C(COC(=O)c1cc(NS(=O)(=O)c2cccs2)ccc1O)Nc1cc(Cl)ccc1Cl	-20.3	3.2	7.4	-1.5	-3.5	30.2*
O=C(/C=C/c1ccc(N2CCCCC2)c([N+](=O)[O-])c1)c1ccc(O)cc1	42.6	109.8*	2.3	-27.2	7.4	10.7*
CCOc1ccccc1C(=O)Nc1ccsc1C(=O)OC	.	42.2	1.8	-5.0	4.6	14.3*
O=[N+]([O-])c1ccc(NCCOc2ccccc2Cl)nc1	-21.0	5.9	2.5	-22.1	4.2	16.2*
Cn1c(C(=O)NCCCN2CCN(c3ccccc3F)CC2)cc2c(=O)[nH]c3ccccc3c21	37.2	2.4	-0.3	6.8	2.9	16.8*
Cc1nn(-c2ccccc2)c(N)c1C(c1ccc(C(C)C)cc1)c1c(C)nn(-c2ccccc2)c1N	25.9	-5.8	-0.4	4.3	97.3*	1.2
N#Cc1c(-c2ccc(F)cc2)cc(-c2cccnc2)nc1N	12.7	-7.5	-0.6	4.2	8.6	-6.5
O=C(COC(=O)[C@H](Cc1ccccc1)NS(=O)(=O)c1ccccc1F)NC1CCCCC1	11.6	-5.6	5.6	4.2	-4.5	-1.9
COc1ccc(OC)c(NC(=O)COC(=O)Cc2ccc(-c3ccccc3)cc2)c1	7.8	-14.2	1.2	-9.9	-3.2	-10.7
CCC(=O)NC(=S)Nc1ccc(NC(=O)c2ccc(C)c([N+](=O)[O-])c2)cc1	4.6	-0.7	1.4	5.4	-5.5	34.5*
CCOc1ccc(-c2[nH]ncc2-c2ccc(OC)c(OC)c2)c(O)c1	45.4	61.0	-1.8	-0.2	23.6	-1.0
Oc1ccccc1/C=N/Nc1ncc(Br)cn1	.	8.3	-3.1	18.0	87.5*	-6.3
COc1ccc(CN2CCNC(=O)C2CC(=O)N2CCCN(C(C)=O)CC2)c(OC)c1 (stereo unspecified)	10.7	-13.0	-1.7	1.3	-2.9	2.3
CNc1ncnc2c1ncn2[C@H]1CN(C2CCCC2)C[C@@H](CO)O1	.	.	-0.3	.	.	.
COc1ccc2c(/C=N/NS(=O)(=O)c3ccc(C)cc3)c[nH]c2c1	14.1	-15.8	3.3	3.2	-2.8	33.4*
SMILES	Mdm2 MdmX PPI	CSC inhib	MPTP block	Gli-Sufu antag	Beta cell apopt	GRIN3A LBD mod
COc1ccc(/C=N/Nc2nc(N)cc(Cl)n2)cc1OC	0.9	-9.3	-0.1	-21.3	-3.1	12.0*
COCCNC(=O)C(c1cccnc1)N(Cc1ccc(C)cc1)C(=O)Cn1nnc2ccccc21 (stereo unspecified)	7.9	-4.1	-1.2	2.0	0.4	0.1
CCn1c2ccccc2c2cc(NS(=O)(=O)c3ccc(C)cc3)ccc21	44.6	83.5*	3.2	1.9	-0.7	2.5
Nc1nc(N=Nc2ccc(O)cc2)cc(=O)[nH]1	.	.	6.1	.	.	.
Cc1cc(C)n2nc(C(=O)OCC(=O)NC3CCS(=O)(=O)C3)nc2n1 (stereo unspecified)	.	.	-1.9	.	.	.
COc1cc(/C=N/NC(=O)c2cc(C34CC5CC(CC(C5)C3)C4)[nH]n2)ccc1O	18.9	100.8*	-3.6	0.1	-6.4	-1.3
O=C(NC(=S)NNC(=O)c1cccs1)c1ccco1	13.6	12.1	4.8	-0.2	-0.9	-1.4
O=C1ON=C(c2ccc([N+](=O)[O-])cc2)/C1=C/c1ccccc1O	-15.9	-0.1	0.6	-0.7	3.0	-13.3
Cc1cc(C)[n+](-c2ccc(C(C)C)cc2)c2[nH]c(=O)[nH]c(=O)c12	1.2	24.8	0.6	9.3	0.8	-6.5
Cc1sc2ncnc(N3CCC(C(=O)Nc4ccc(Cl)c(Cl)c4)CC3)c2c1C	41.4	69.9	25.9	49.1	10.3	10.6*
COc1ccc(OCC(=O)Nc2ccc(N3CCN(C(=O)c4ccccc4C)CC3)cc2)cc1	10.8	2.2	-0.6	20.1	7.5	17.6*
COc1cc2c(cc1OC)CN(C(=O)C(CCSC)NS(=O)(=O)c1ccc(C)cc1)CC2 (stereo unspecified)	-35.5	-9.0	-0.3	15.4	-7.7	-2.2
C/C(=N\NC(=O)COc1ccccc1-c1ccccc1)c1cccnc1	14.1	-10.0	1.1	4.4	-1.0	-1.2
COC(=O)c1c(C(=O)c2ccc(Br)cc2)n(C)c2ccccc12	18.2	25.1	0.1	3.6	1.7	1.1
CSc1nnc(Cn2c(=O)sc3ccccc32)n1-c1ccccc1	-11.5	-8.1	-1.3	-0.1	-1.7	-1.0
c1ccc(-c2onc(-c3ccco3)c2-c2ccc3[nH]ccc3c2)cc1	15.7	119.8*	4.5	8.7	-1.7	1.4
COc1ccc(CN(C(=S)Nc2ccccc2)C2CC(=O)N(c3ccc(F)cc3)C2=O)cc1 (stereo unspecified)	29.0	1.9	4.1	7.4	-3.0	31.9*
Cc1[nH]c(=O)nc(SCc2cccc(Cl)c2)c1C#N	-12.4	11.1	0.9	-12.7	-1.1	-4.0
COc1ccc(C(=O)OCC(=O)NCC2CCCO2)c(F)c1 (stereo unspecified)	3.1	.	-0.9	-5.7	0.3	-0.3
O=C(NC1CCCCC1)C(c1cccs1)N(Cc1cccs1)C(=O)c1cccs1 (stereo unspecified)	15.5	-1.2	6.6	7.1	-5.8	2.3
O=C(CCCN1C(=O)/C(=C/c2cccs2)SC1=S)NNC(=O)c1ccccc1O	45.4	-10.0	30.0	-1.7	-6.1	12.0*
